# Results: PubChem BioAssay (NCATS)
# Results filed as inconclusive are left out. Entries that show only a call come without a potency. Calls of active or inactive are those of the source. The call rests on the fitted dose curve; in most records, active means well fitted curve in the direction sought with a large enough effect; inconclusive means small, poorly fitted or top-dose-only effect, or another doubt; inactive means no such curve, though single readings can be large; an effect the other way counts as inactive or inconclusive.
# Key:
# [1] = qHTS of pediatric cancer cell lines to identify multiple opportunities for drug repurposing: Primary screen for DAOY cells (AID 1347090); conditions: DAOY medulloblastoma viability, CellTiter-Glo luminescence, 48 h; series mostly up to 46 µM; further: nearly all actives have a fitted effect of over 55% in size
# Summary of the method: (§1)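 Cell viability, CellTiter-Glo luminescence; 500-1,000 cells/well, 8- or 11-point titration, 48 h compound exposure at 37 degrees C, 5% CO2. Controls: DMSO neutral, bortezomib 2.3 µM final as positive.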
# [2] = qHTS of pediatric cancer cell lines to identify multiple opportunities for drug repurposing: Primary screen for NB-EBc1 cells (AID 1347095); conditions: NB-EBc1 neuroblastoma viability, CellTiter-Glo luminescence, 48 h; series mostly up to 46 µM
# Summary of the method: (§2)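 Viability was measured as metabolically active cells after 48 hours of treatment, read by CellTiter-Glo luminescence. Compounds were tested at multiple final concentrations, giving concentration-response curves.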
# [3] = qHTS of pediatric cancer cell lines to identify multiple opportunities for drug repurposing: Primary screen for U-2 OS cells (AID 1347096); conditions: U-2 OS viability, CellTiter-Glo luminescence, 48 h; series mostly up to 46 µM; further: nearly all actives have a fitted effect of over 50% in size; further: potency means the concentration at half of the fitted maximal effect
# Summary of the method: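 Cells (500-1,000/well) rested 5 h, then received compounds for 48 h; metabolically active cells were measured by CellTiter-Glo luminescence. Final concentrations spanned up to 46 µM (MIPE, 11-point) or 0.59 nM-46 µM (NPC, 8-point) in primary screens, 11-point in follow-ups.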
# [4] = qHTS of pediatric cancer cell lines to identify multiple opportunities for drug repurposing: Primary screen for TC32 cells (AID 1347089); conditions: TC32 Ewing sarcoma viability, CellTiter-Glo luminescence, 48 h; series mostly up to 45.8 µM; further: nearly all actives have a fitted effect of over 60% in size; further: potency means the concentration at half of the fitted maximal effect
# Summary of the method: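 In the primary qHTS, MIPE compounds were tested at 11 concentrations (0.78 nM to 46 µM) and NPC compounds at 8 (0.59 nM to 46 µM) on TC32 cells for 48 h. CellTiter-Glo luminescence gave viability.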
# [5] = qHTS of pediatric cancer cell lines to identify multiple opportunities for drug repurposing: Primary screen for SJ-GBM2 cells (AID 1347091); conditions: SJ-GBM2 viability, CellTiter-Glo luminescence, 48 h; series mostly up to 46 µM
# Summary of the method: as §1
# [6] = qHTS of pediatric cancer cell lines to identify multiple opportunities for drug repurposing: Primary screen for A673 cells (AID 1347092); conditions: A673 Ewing sarcoma viability, CellTiter-Glo ATP luminescence, 48 h; series mostly up to 46 µM; further: nearly all actives have a fitted effect of over 45% in size; further: potency means the concentration at half of the fitted maximal effect
# Summary of the method: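 48 h compound exposure, A673, 500-1,000 cells/well, 37 degrees C/5% CO2. MIPE: 11-point, 0.78 nM-46 µM; NPC: 8-point, 0.59 nM-46 µM (final). Readout CellTiter-Glo luminescence after 15 min RT.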
# [7] = qHTS of pediatric cancer cell lines to identify multiple opportunities for drug repurposing: Primary screen for SK-N-MC cells (AID 1347093); conditions: SK-N-MC viability, CellTiter-Glo luminescence, 48 h; series mostly up to 46 µM; further: potency means the concentration at half of the fitted maximal effect
# Summary of the method: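 Metabolically active cells were quantified by ATP-dependent luminescence (CellTiter-Glo, 15 min at room temperature) following 48 h treatment. Cells had been plated at 500-1,000 per well and settled for 5 h beforehand.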
# [8] = qHTS of pediatric cancer cell lines to identify multiple opportunities for drug repurposing: Primary screen for BT-37 cells (AID 1347094); conditions: BT-37 viability, CellTiter-Glo luminescence, 48 h; series mostly up to 57.3 µM; further: potency means the concentration at half of the fitted maximal effect
# Summary of the method: as §2
Compound,Potency [1],Potency [2],Potency [3],Potency [4],Potency [5],Potency [6],Potency [7],Potency [8]
[Cl][In]([Cl])[Cl],inactive,inactive,inactive,–,–,–,–,–
Cc1c(Cl)cccc1Nc1ccccc1C(=O)O,–,–,inactive,inactive,inactive,inactive,18.8 µM (active),inactive
O=C1Nc2ccc(Cl)cc2[C@@](C#CC2CC2)(C(F)(F)F)O1,–,–,inactive,inactive,–,–,–,–
CN(N=O)C(=O)N[C@@H]1[C@@H](O)[C@H](O)[C@@H](CO)O[C@@H]1O,–,inactive,inactive,inactive,inactive,inactive,inactive,–
OCC(CO)N[C@H]1C[C@](O)(CO)[C@@H](O)[C@H](O)[C@H]1O,–,inactive,inactive,inactive,–,inactive,inactive,inactive
CCN(CC)CCNC(=O)c1c(C)[nH]c(/C=C2\C(=O)Nc3ccc(F)cc32)c1C,–,–,21.1 µM (active),8.36 µM (active),–,10.6 µM (active),2.37 µM (active),17.4 µM (active)
Nc1ccc(S(=O)(=O)Nc2ccc(Cl)nn2)cc1,–,inactive,inactive,inactive,inactive,inactive,inactive,inactive
C[C@]12CC[C@@H]3c4ccc(O)cc4CC[C@H]3[C@@H]1CC[C@@H]2OC(=O)CCC1CCCC1,–,–,–,inactive,–,inactive,inactive,–
CC(=O)Oc1ccc(C2(c3ccc(OC(C)=O)cc3)C(=O)Nc3ccccc32)cc1,–,inactive,inactive,inactive,inactive,inactive,–,inactive
CC[N+](CC)(CC)CCOc1ccc(/C=C/c2ccccc2)cc1,–,–,inactive,21 µM (active),–,2.66 µM (active),5.96 µM (active),15.5 µM (active)
CCOC(=O)[C@H](CCc1ccccc1)N[C@@H](C)C(=O)N1C(=O)N(C)C[C@H]1C(=O)O,–,inactive,inactive,inactive,inactive,inactive,inactive,inactive
CCN(CC)C(=O)Nc1ccc(OCC(O)CNC(C)(C)C)c(C(C)=O)c1 (centres undefined),–,inactive,inactive,inactive,inactive,inactive,inactive,inactive
O=C(O)c1ccccc1-c1ccc(C(F)(F)F)cc1,–,inactive,inactive,inactive,inactive,inactive,inactive,inactive
CN1CCCCC1CCN1c2ccccc2Sc2ccc(S(C)=O)cc21 (centres undefined),–,inactive,inactive,inactive,inactive,inactive,inactive,inactive
Cc1cccc(Nc2cc(Cl)nc(SCC(=O)O)n2)c1C,–,inactive,inactive,inactive,inactive,inactive,inactive,–
NS(=O)(=O)c1cc2c(cc1Cl)NC(CSCc1ccccc1)=NS2(=O)=O,–,inactive,inactive,inactive,inactive,inactive,inactive,–
CCCCN1CCCC[C@H]1C(=O)Nc1c(C)cccc1C,–,inactive,inactive,inactive,inactive,inactive,inactive,–
C[C@@H]1C[C@H]2[C@@H]3C[C@H](F)C4=CC(=O)C=C[C@]4(C)[C@@]3(F)[C@@H](O)C[C@]2(C)[C@@]1(O)C(=O)CO,–,inactive,inactive,inactive,inactive,inactive,inactive,–
CC(O)CN(CCN(CC(C)O)CC(C)O)CC(C)O (centres undefined),–,inactive,inactive,inactive,inactive,inactive,inactive,inactive
O=C(CCCN1CCN(c2ccccn2)CC1)c1ccc(F)cc1,–,inactive,–,inactive,–,–,–,inactive
Oc1cccc(O)c1,–,inactive,inactive,inactive,–,inactive,inactive,inactive
CN(C)CCN(Cc1ccccc1)c1ccccn1,–,inactive,inactive,inactive,inactive,inactive,–,inactive
Nc1ccc(S(=O)(=O)Nc2ccccc2)cc1,–,inactive,inactive,inactive,–,inactive,inactive,inactive
O=C(O)c1ccccn1,–,inactive,inactive,inactive,–,inactive,inactive,inactive
CC(=O)O[C@@]12CO[C@@H]1C[C@H](O)[C@@]1(C)C(=O)[C@H](O)C3=C(C)[C@@H](OC(=O)[C@H](O)[C@@H](NC(=O)OC(C)(C)C)c4ccccc4)C[C@@](O)([C@@H](OC(=O)c4ccccc4)[C@H]21)C3(C)C,–,–,inactive,0.0026 µM (active),–,0.001 µM (active),0.001 µM (active),–
CN(C)CCCO[C@@H]1[C@H]2OC(C)(C)O[C@H]2O[C@@H]1C(O)CO (some centres undefined),–,inactive,inactive,inactive,inactive,inactive,inactive,inactive
CCCOC(=O)c1ccccc1,–,inactive,inactive,inactive,–,inactive,inactive,inactive
CCC(=O)Nc1ccc(O)cc1,–,inactive,inactive,inactive,–,inactive,inactive,inactive
O=C(O)Cc1sc(-c2ccccc2)nc1-c1ccc(Cl)cc1,–,inactive,inactive,inactive,–,inactive,inactive,inactive
